Hit rate of the full screen: of about 320,000 compounds, about 2,100 (0.66%) were called active. About 53% were inconclusive and are not listed. The call rests on the fitted dose curve; in most records, active means well fitted inhibition curve with a large enough effect in the signal ratio, with a control signal flat (not every such curve was filed as active); inconclusive means small, poorly fitted or top-dose-only effect, or effect the other way, or a change in a side signal; inactive means flat fitted curve, though single readings scatter; the % refers to the signal ratio. The full list was thinned out, with actives kept by preference.
test: qHTS Assay for Lipid Storage Modulators in Drosophila S3 Cells; details: BODIPY lipid droplet fluorescence, 18-24 h, cells fed with added oleic acid; cell number change: measured here: cell count max response; series mostly up to 46.1 µM;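 on cell number change: cells counted by Cell Tracker Red CMTPX staining in the red channel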
Outline: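 Laser-scanning cytometry quantifies lipid droplet accumulation (500–530 nm total intensity; droplet/cell object ratio) in oleic acid-fed (400 uM added) Drosophila S3 cells treated with a concentration series. 20 uM Triacsin C defined 100% inhibition.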
Potency means the concentration at half of the fitted maximal effect.

Compound	Potency	cell number change
O=C(NCCCN1CCCCC1)C1CCN(S(=O)(=O)N2CCC3(CC2)OCCO3)CC1	inactive	-12.2%
COc1cc(C(=O)NCc2nnc(SCC(=O)N3CCCCC3)o2)cc(OC)c1OC	18.4 µM (active)	4.42%
CCOC(=O)C(C)(C)N(Cc1ccc(C)cc1)S(=O)(=O)c1ccc(Cl)c([N+](=O)[O-])c1	inactive	-25.3%
Cc1ccc(N2CCN(S(=O)(=O)c3ccc4c(c3)n(C)c(=O)c(=O)n4C)CC2C)cc1 (configuration not stated)	inactive	9.1%
Cc1ccc(CSc2nsc(C)c2C#N)cc1	inactive	8.89%
C/C(=N\NC(=O)c1nnn(-c2nonc2N)c1CSc1ccccc1)c1ccco1	inactive	–
O=C(Cn1nnc2ccccc21)c1ccc([N+](=O)[O-])cc1	inactive	9.12%
Cc1ncoc1C(=O)N1CCCC(C(=O)c2cccc3ccccc23)C1 (configuration not stated)	inactive	6.72%
CC(C)NC(=O)[C@]1(C)CCC[C@@]2(C)C3CC[C@@]4(C)C[C@]3(CCC21)CC4=O (some centres not stated)	inactive	-16.5%
Cc1cccc(NC(=O)c2cc3c(=O)n4ccccc4nc3n(CC(C)C)c2=N)c1	inactive	2.38%
CC1=C(C(=O)OC(C)(C)C)C(c2cccs2)NC(=O)N1 (configuration not stated)	inactive	16.7%
CN(C)c1ccc(/C=C2\SC(=O)N(CC(O)Cn3c4ccccc4c4ccccc43)C2=O)cc1 (configuration not stated)	inactive	1.42%
Cc1onc(-c2c(F)cccc2Cl)c1C(=O)ONC(=O)c1ccccc1	inactive	10.6%
Cc1ccc(-c2nnn(CCC(=O)N3CCCCC3C)n2)cc1 (configuration not stated)	inactive	10.5%
C=CCn1cccc(C(=O)Nc2ccc(SC)cc2)c1=O	4.11 µM (active)	16.6%
C=CCn1c(CCNC(=O)c2ccc(Cl)c(Cl)c2)nnc1SCCOc1ccc(OC)cc1	inactive	-3.68%
NC(=O)CS(=O)(=O)c1ccc(Cl)cc1	inactive	0.328%
Cc1cccc(C(=O)Nc2c3c(nn2C(C)(C)C)CS(=O)(=O)C3)c1	inactive	–
O=C(Cn1cnc([N+](=O)[O-])n1)NCCO	inactive	0.588%
COc1c(Cl)cnn(-c2ccccc2)c1=O	inactive	-2.85%
CCC(=O)Nc1ccccc1C(=O)N1CCCC1	inactive	13.5%
CCN1C(=O)[C@@H]2[C@@H](c3ccc(-c4ccc5c(c4)OCO5)c(OC)c3)N3CCCC[C@@]3(C(=O)OC)[C@@H]2C1=O	inactive	–
O=C1c2ccccc2CN1Cc1ccccc1	inactive	10.2%
CCCc1cc(=O)oc2cc(C)cc(OCC(=O)NCc3ccncc3)c12	inactive	4.58%

Compound	Potency	cell number change
Cc1cc(C)n(-c2ccc(C(=O)NCc3ccc4c(c3)OCO4)cc2)n1	inactive	-26%
Cn1c(=O)n(C)c2cc(NC(=O)c3ccc(F)cc3)ccc21	inactive	-7.46%
COc1ccc(C(=O)NCCCCNC(=O)c2ccc(OC)c(OC)c2)cc1OC	inactive	11.4%
Cc1ccc(NC(=O)CCC(=O)n2nc(C)cc2C)c(C)c1	18.4 µM (active)	–
Cc1ccc(NC(=O)CC(C)CC2=NS(=O)(=O)c3ccccc3N2)cc1 (configuration not stated)	inactive	4.79%
CCc1ccc(N2CC(C(=O)Nc3nccs3)CC2=O)cc1 (configuration not stated)	inactive	-0.507%
CCOC(=O)N1CCN(C(=O)CN(c2cccc(C)c2)S(=O)(=O)c2ccc(C)cc2)CC1	5.8 µM (active)	6.11%
O=C(Nc1nc(-c2cccs2)c(C(=O)C(F)(F)F)s1)c1ccccc1	inactive	–
CCOC(=O)CNC(=O)CSc1ncnc2c1cnn2-c1ccc(C)cc1	inactive	-17%
Cc1cccc(N2CC(C(=O)Nc3nnc(SCc4cccnc4)s3)CC2=O)c1 (configuration not stated)	inactive	0.463%
COc1cccc(-c2cc(C(=O)Nc3ccc(OC)c(OC)c3)no2)c1	inactive	-25.5%
O=C(O)CCn1c(=S)oc2ccccc21	inactive	2.74%
COc1ccc2c(c1)C(=O)N1[C@H]3c4cc(C)ccc4OC[C@@H]3[C@H](c3ccccc3)[C@]1(C)C(=O)N2	inactive	11.4%
Nc1nnc(SCC(=O)Nc2ccc(Cl)c(C(=O)O)c2)s1	inactive	-0.289%
CCc1nc2ccc(C(=O)NCCc3ccco3)cc2nc1CC	6.51 µM (active)	5.81%
O=C(NC(=S)Nc1ccc(S(=O)(=O)Nc2nccs2)cc1)c1ccc(Br)o1	inactive	–
Cc1ccc(-n2nc3c(c2NC(=O)CC(C)C)CS(=O)C3)cc1 (configuration not stated)	inactive	-3.89%
O=C1[C@@H]2Cc3c([nH]c4ccccc34)C(c3ccc([N+](=O)[O-])cc3)N2C(=O)CN1C1CC1 (some centres not stated)	inactive	5.54%
Cc1cccc(N2CC(C(=O)NCCC3=CCCCC3)CC2=O)c1C (configuration not stated)	inactive	–
COc1ccc(NS(=O)(=O)c2ccc(C)c(C(=O)O)c2)cc1	25.9 µM (active)	-20.6%
COc1cc(/C=C/C(=O)N2CCN(c3ccccn3)CC2)cc(OC)c1OC	16.4 µM (active)	-26.3%
CCOc1ccc(CN2CCC(Cc3ccccc3)CC2)cc1	inactive	27.4%
CCC(C)NC(=O)CC(NS(=O)(=O)c1ccc(NC(C)=O)cc1)C(C)C (configuration not stated)	inactive	10.4%
O=C(Cc1c(F)cccc1Cl)NCCCn1ccnc1	inactive	-2.56%

Compound	Potency	cell number change
CCOC(=O)C1=C(Nc2ccc(Br)cc2)CC(C)(O)C(C(=O)OCC)C1c1ccccc1 (configuration not stated)	inactive	1.29%
COc1ccc(CNC(=O)OCCN2CCN(S(=O)(=O)c3ccc(C)cc3)CCC2=O)cc1	inactive	22.9%
CCOC(=O)C1CCN(C(=O)Cn2cc(C(=O)C3CC3)c3ccccc32)CC1	inactive	3.64%
O=C(CCN1CCN(C(=O)c2ccccc2)CC1)c1ccc(Br)cc1	inactive	16%
CCOC(=O)CSc1ccc(S(=O)(=O)N(C)C2CCCCC2)cc1[N+](=O)[O-]	25.9 µM (active)	-12.4%
O=C(/C=C/c1cccc([N+](=O)[O-])c1)NCCN1C(=O)S/C(=C\c2ccc(F)cc2)C1=O	inactive	13.9%
O=C(CSC1=NCCS1)N1CCCCCC1	4.61 µM (active)	0.498%
C[C@@H](NC(=O)c1nc[nH]c1C(=O)NCC(=O)OC(C)(C)C)c1ccccc1	inactive	2.99%
COCCNC(=O)C1(C)C=CC2(CCCCC2)N1C(=O)c1ccccc1 (configuration not stated)	inactive	-12.7%
O=C(O)C1CCCN1C(=O)OCc1ccccc1 (configuration not stated)	inactive	12.4%
Cc1cc(NC(=O)c2ccc([N+](=O)[O-])cc2)no1	0.58 µM (active)	-11.8%
CC(=O)Nc1ccc(SCCN2CC[C@@H](C(C)(C)C)CCC2=O)cc1	inactive	-1.32%
O=C(NNc1cccc(Cl)n1)Nc1ccc(Cl)cc1	inactive	-10.7%
Cc1cc(CN2CCC(N3CCC(C(=O)NC4CC4)CC3)CC2)cc(C)c1O	inactive	-10.6%
COC(=O)[C@@H](NC(=O)NCc1cccc(OC)c1)C(C)C	inactive	-13.3%
CCN(CC)C(=O)Cn1cc(S(=O)(=O)Cc2cccc([N+](=O)[O-])c2)c2ccccc21	inactive	0.298%
Cc1ccccc1CSCCNC(=O)CSCc1ccc([N+](=O)[O-])cc1	inactive	-11.7%
COc1ccc(NC(=O)c2ccc3c(c2)n(C)c(=O)n3C)cc1	inactive	-1.07%
COc1ccc(C(=O)NN)cc1	inactive	15%
CCc1cc(C(=O)Nc2ncccc2O)sc1C	inactive	-6.68%
CN1CCN(c2ccccc2NC(=O)c2ccc(-c3ccccc3[N+](=O)[O-])o2)CC1	6.51 µM (active)	-10.4%
CC(=O)N1c2c(cc(Br)cc2S(=O)(=O)NCc2ccc3c(c2)OCO3)CC1C (configuration not stated)	inactive	-27.2%
COc1ccc(NC(=O)Nc2nnc(-c3ccco3)s2)cc1	inactive	3.5%
C/C(=N\N=C\c1cccc(F)c1)c1nnn(-c2nonc2N)c1C	inactive	-1.27%

Compound	Potency	cell number change
O=C(CN1CCCCCC1)Nc1ccc([N+](=O)[O-])cc1Cl	inactive	-17.1%
COc1ccc(/C=C(/C#N)C(=O)NC2CCCCC2)cc1Br	inactive	-11.6%
CCOc1ccc(CCNC(=O)c2ccc(OCc3c(C)noc3C)cc2)cc1OCC	11.6 µM (active)	14.1%
COc1cnc(-c2ccccn2)nc1Oc1c(C)cccc1C	inactive	–
COc1ccccc1CN1CC(C(=O)NCc2cc(C(C)C)no2)CCC1=O (configuration not stated)	inactive	1.05%
O=C1NC(c2ccc(Cl)cc2)Nc2ccccc21 (configuration not stated)	inactive	-23.5%
Cc1[nH]c(C)c(S(=O)(=O)NCCc2ccccc2)c1C(=O)N1CCCCC1	11.6 µM (active)	-13.9%
O=C(CN1C(=O)c2ccccc2S1(=O)=O)Nc1ccccc1C(=O)NCc1ccco1	inactive	-1.22%
CCc1ccc(-n2cnc3cc(C(=O)NCC(OC)OC)ccc32)cc1	inactive	2.84%
Cc1c(C(=O)NCCO)sc2nc3n(c(=O)c12)CCC3	inactive	20%
CCC(C)c1ccc(S(=O)(=O)Nc2cccnc2)cc1 (configuration not stated)	inactive	-23.6%
Cc1cccc(NC(=O)NCC(c2ccc(F)cc2)N2CCN(C)CC2)c1 (configuration not stated)	inactive	–
S=C(NCc1ccccc1)N1CCn2cccc2C1c1ccncc1 (configuration not stated)	inactive	5.96%
Cc1ccc2ncnc(Nc3cccc(C(=O)O)c3)c2c1	inactive	-1.09%
CCOC(=O)C1CCN(C(=O)Cn2cnc3sc(C)c(S(=O)(=O)N4CCOCC4)c3c2=O)CC1	inactive	1.25%
CN1C(=O)/C(=C/c2cccc(Cl)c2)Sc2ccc(C(=O)N3CCCC3)cc21	inactive	–
CCSc1nnc2c(n1)[nH]c1c(C)cccc12	20.6 µM (active)	-28.9%
O=C(Oc1ccccc1)c1c(Cl)cccc1P(=O)(O)O	3.66 µM (active)	3.12%
NC(=O)Cn1nc([N+](=O)[O-])nc1Oc1ccccc1C(=O)N1CCOCC1	14.6 µM (active)	-24.1%
Cc1ccc(N/C(CSC(N)=O)=N/S(=O)(=O)c2ccccc2)cc1	16.4 µM (active)	–
COc1ccc(NC(=O)NC2CCCCCCC2)c(OC)c1	inactive	-0.578%
Clc1ccc(Cn2ncc3c(N4CCCC4)ncnc32)cc1	inactive	-16%

Source: PubChem BioAssay AID2685 (National Center for Advancing Translational Sciences (NCATS), 2010)
